Molecules are shown by their SMILES. About 79,000 compounds went through this panel and 15% of them were active in at least one assay; those are over-represented in the sample as a whole. Values without a mark were called inactive. Calls of active or inactive are those of the source. Rule as the data show it: active = growth inhibition above about 70%; inactive = the rest.

Assay [1] can be described thus: NCI Yeast Anticancer Drug Screen. Data for the rad50 strain (AID 155).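 Also: 0% = growth of vehicle-only cultures of the same strain.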 Particulars: S. cerevisiae rad50 strain growth inhibition; at 50.0 µM; stronger effect = higher value. A digest of the protocol:
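Growth of the mutant yeast was measured after compound exposure and referenced to vehicle-treated cultures.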

Assay [2] is described as follows: NCI Yeast Anticancer Drug Screen. Data for the mec2-1 strain (AID 157). The following applies: S. cerevisiae mec2-1 strain, at 50.0 µM, stronger effect = higher value. A digest of the protocol:
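Cells of the genetically defined mec2-1 yeast strain are incubated with test compound. Inhibition of growth is calculated against vehicle-treated controls.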

Assay [3] is described as follows: NCI Yeast Anticancer Drug Screen. Data for the sgs1 mgt1 strain (AID 161).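 Also: 0% = growth of cultures given vehicle only.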 Particulars: S. cerevisiae sgs1 mgt1 strain, at 50.0 µM, stronger effect = higher value. A digest of the protocol: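 Mutant yeast exposed to compound; growth scored against vehicle-only wells.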
Assay [4] is described as follows: NCI Yeast Anticancer Drug Screen. Data for the cln2 rad14 strain (AID 165).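 Also: 0% = growth equal to vehicle treated cultures.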 Particulars: S. cerevisiae cln2 rad14 strain, at 50.0 µM, stronger effect = higher value. A digest of the protocol: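 The screen exposed genetically defined yeast (cln2 rad14) to test compounds and scored growth inhibition relative to vehicle-treated controls.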
Assay [5] is described as follows: NCI Yeast Anticancer Drug Screen. Data for the bub3 strain (AID 167). The following applies: S. cerevisiae bub3 mutant strain, at 50.0 µM, stronger effect = higher value. A digest of the protocol: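 Whole-cell yeast assay. The mutant strain was incubated with compounds, and growth inhibition was determined by comparison with vehicle-treated cells.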
Assay [6] is described as follows: NCI Yeast Anticancer Drug Screen. Data for the mlh1 rad18 strain (AID 175). Particulars: S. cerevisiae mlh1 rad18 strain growth inhibition; at 50.0 µM; stronger effect = higher value. A digest of the protocol:
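Compound-treated yeast growth, normalised to vehicle controls. Strain bears defined DNA repair mutations.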

In the case of `O=C(Nc1cccc([N+](=O)[O-])c1)c1ccc(Cl)cc1`, the growth inhibition is -5.95% in assay [1]; -10.8% in assay [2]; 8% in assay [3]; -49.5% in assay [4]; -9.5% in assay [5]; -3.95% in assay [6].
With `O=C(O)c1ccccc1C(=O)c1ccc(F)c2ccccc12`, the growth inhibition in assay [1] is 11%; in assay [2], 26.9%; in assay [3], 18.6%; in assay [4], 21.1%; in assay [5] it was 3.75%; in assay [6] it was 10.7%.
Regarding `NNC(=O)c1n[nH]n(N)c1=S`, the growth inhibition was 22.6% in assay [1]; 25.1% in assay [2]; 10.9% in assay [3]; -8.65% in assay [4]; -8.65% in assay [5]; 24.2% in assay [6].
`CC1(C)COC(c2c(F)cccc2Cl)=N1`: the growth inhibition in assay [1] was 3%; in assay [2], -13.8%; in assay [3], 6.2%; in assay [4], 22.4%; in assay [5] it was 11.7%; in assay [6], 13.2%.
With `Cc1cn(C2CC(O)C(COC(N)=O)O2)c(=O)[nH]c1=O` (stereo unspecified), the growth inhibition is -38.2% in assay [1]; -20.9% in assay [2]; -11.6% in assay [3]; -5.3% in assay [4]; -44.3% in assay [5]; 2.35% in assay [6].
On to `CC[N+](C)(CC)CCOC(=O)C(c1ccccc1)C(O)C1CCCC1` (stereo unspecified), for which the growth inhibition in assay [1] is -6.85%; in assay [2], 3.45%; in assay [3], -0.2%; in assay [4] it was -6.2%; in assay [5] it was 20.9%; in assay [6], -8.15%.
As to `COC(=O)Nc1c2c(nc3ccccc13)-c1ccccc1C(C)(C)C2OC` (stereo unspecified), the growth inhibition in assay [1] is 49.5%; in assay [2], 12.6%; in assay [3], 58.1%; in assay [4], -7.7%; in assay [5], 84% (active); in assay [6] it was 67%.
For `Cc1cccc[n+]1CC(=O)c1ccccc1[N+](=O)[O-]`, the growth inhibition in assay [1] is -5%; in assay [2] it was 6.85%; in assay [3], -3.3%; in assay [4], -6.55%; in assay [5], -20.6%; in assay [6] it was 8.1%.
For `CSc1nc2c(c(=O)n1C)N=C(c1ccc([N+](=O)[O-])cc1)CC(c1ccccc1)N2` (stereo unspecified), the growth inhibition was 6.8% in assay [1]; 3.1% in assay [2]; 17.8% in assay [3]; 10.7% in assay [4]; 18.1% in assay [5]; -16.2% in assay [6].
In the case of `C1CSCCSCSCCS1`, the growth inhibition in assay [1] was 32.1%; in assay [2], 11.8%; in assay [3], 17.8%; in assay [4], 30.7%; in assay [5], 42.4%; in assay [6], 17.8%.
For the compound `O=C(O)CCc1nc[nH]c1[N+](=O)[O-]`, the growth inhibition in assay [1] is -33.3%; in assay [2], -10.6%; in assay [3] it was -7.55%; in assay [4], -44.9%; in assay [5] it was 11.1%; in assay [6] it was 8.1%.
Regarding `N#Cc1c(-c2ccc(Cl)cc2)c(C#N)c(=O)n(NS(=O)(=O)c2ccccc2)c1O`, the growth inhibition is 17.5% in assay [1]; 46.9% in assay [2]; 41.7% in assay [3]; 48% in assay [4]; 47% in assay [5]; 50.2% in assay [6].
On to `N#CC(CN1CCCCC1)c1ccccc1` (stereo unspecified), for which the growth inhibition in assay [1] was 5.4%; in assay [2] it was 1.55%; in assay [3] it was 5.2%; in assay [4], -41.4%; in assay [5], -8.75%; in assay [6], 0.8%.
Consider `CN1CCC2(CC1)C(=NC1CCCCC1)NC(=O)N2c1ccccc1`, for which the growth inhibition in assay [1] was -26.4%; in assay [2], -6.15%; in assay [3], -5.45%; in assay [4], 1.1%; in assay [5], 6.6%; in assay [6], 3.7%.
For `CC(C)(C)c1ccc(O)c(C(=O)O)c1`, the growth inhibition in assay [1] was 3.55%; in assay [2] it was -0.95%; in assay [3] it was -5.8%; in assay [4] it was -4%; in assay [5], -35.1%; in assay [6] it was -23.2%.
On to `CC(=O)OCC1OC(Sc2cccc3ccccc23)C(OC(C)=O)C(OC(C)=O)C1OC(C)=O` (stereo unspecified), for which the growth inhibition in assay [1] was -16.8%; in assay [2] it was -5.8%; in assay [3], -4.75%; in assay [4] it was -20.8%; in assay [5], 0%; in assay [6], 3.4%.
On to `C/C=C(\CC)C(C)(C#N)C(=O)OCC` (stereo unspecified), for which the growth inhibition is -13.3% in assay [1]; -33.3% in assay [2]; -21.2% in assay [3]; -3.45% in assay [4]; -27.8% in assay [5]; -29.1% in assay [6].
On to `Cc1c(O)ccc2c(O)c(NC(=O)c3ccc4c(c3)CCC(C)(C)O4)c(=O)oc12`, for which the growth inhibition in assay [1] is 4.95%; in assay [2], -22.9%; in assay [3], 7.95%; in assay [4] it was -95.5%; in assay [5] it was -21.5%; in assay [6], 21.1%.
Turning to `C=CC(C)(C)C1=CC(=O)C(OC)=CC1=O`, the growth inhibition is 1.75% in assay [1]; -6.15% in assay [2]; -3.7% in assay [3]; -54.9% in assay [4]; 4.15% in assay [5]; -6.65% in assay [6].
As for `COc1ccc(/C=C/C(CC(NO)c2ccc(OC)cc2)=N\O)cc1` (stereo unspecified), the growth inhibition in assay [1] is 0.1%; in assay [2], -4.25%; in assay [3], 3.05%; in assay [4], -38%; in assay [5], -8.7%; in assay [6] it was 3.8%.
Consider `CCCC(CCC(C)=O)[N+](=O)[O-]` (stereo unspecified), for which the growth inhibition was -9.05% in assay [1]; -3.15% in assay [2]; -8.85% in assay [3]; -14.2% in assay [4]; 1% in assay [5]; 12% in assay [6].

Values taken from PubChem BioAssay (NCI).
